The source of these data is the antibiotic and cytotoxicity screens of Wong et al. (2023).

Molecules are shown by their SMILES. Out of some 39,000 compounds screened, about 3,300 (8.5%) were called active. The sample as a whole holds a higher share of actives than the screen did.

The subject of the test is HepG2. As to the kind of experiment: cytotoxicity call (relative viability < 0.9). The settings on record: 10 µM.
With `C[C@H](CO)N1C[C@H](C)[C@H](CN(C)S(=O)(=O)c2cccs2)OCCCC[C@H](C)Oc2ccc(NC(=O)NC3CCCCC3)cc2C1=O`, the cytotoxicity call is “inactive”.

In the case of `O=C(C[C@H]1C[C@@H]2c3cc(NC(=O)C4CCOCC4)ccc3O[C@@H]2[C@@H](CO)O1)NCc1ccc(Cl)cc1`, the cytotoxicity call is “inactive”.

On to `CNC(=O)c1c(O)c2ccccc2n(C)c1=O`, for which the cytotoxicity call is “active”.

`Cc1c(C)n2c3c(=O)n(C)c(=O)n(C)c3nc2n1CCO`: the cytotoxicity call was “inactive”.

Regarding `C[C@@H]1CCCCO[C@@H](CN(C)S(=O)(=O)c2cccs2)[C@H](C)CN([C@H](C)CO)C(=O)c2cc(NC(=O)NC3CCCCC3)ccc2O1`, the cytotoxicity call is “active”.

As to `CCCNc1nc(=O)c(C)n[nH]1`, the cytotoxicity call was “inactive”.

For the molecule `COCC(=O)N1C[C@@H](C)[C@H](OC)CN(C)C(=O)c2ccc(NC(=O)c3ccc(F)cc3)cc2OC[C@H]1C`, the cytotoxicity call was “inactive”.

As for `COCC(=O)N1C[C@H](C)[C@@H](OC)CN(C)C(=O)c2cc(NC(=O)c3ccc(F)cc3)ccc2OC[C@@H]1C`, the cytotoxicity call was “inactive”.

As to `O=C(O)c1cc2n(n1)CCC2`, the cytotoxicity call was “inactive”.

`Cc1noc(C)c1S(=O)(=O)Nc1ccc2c(c1)C(=O)N([C@@H](C)CO)C[C@@H](C)[C@H](CN(C)Cc1ccccc1)OCCCC[C@H](C)O2`: the cytotoxicity call is “inactive”.

Take `Cc1noc(C)c1NC(=O)Nc1ccc2c(c1)C(=O)N([C@H](C)CO)C[C@@H](C)[C@H](CN(C)Cc1ccc(Oc3ccccc3)cc1)O2`: the cytotoxicity call was “inactive”.

With `C[C@@H]1CCCCO[C@@H](CN(C)CC2CCCCC2)[C@H](C)CN([C@@H](C)CO)C(=O)c2cc(NC(=O)Cc3ccccc3)ccc2O1`, the cytotoxicity call is “inactive”.

Regarding `CC(=O)N(C)C[C@@H]1Oc2cc(C#CCN(C)C)ccc2S(=O)(=O)N([C@@H](C)CO)C[C@@H]1C`, the cytotoxicity call is “inactive”.

As for `C[C@@H]1CN([C@H](C)CO)C(=O)c2cc(NC(=O)CCC(F)(F)F)ccc2O[C@@H](C)CCCCO[C@H]1CN(C)S(=O)(=O)c1ccc(Cl)cc1`, the cytotoxicity call was “active”.

On to `O=C(C[C@@H]1C=C[C@@H](NC(=O)CN2CCOCC2)[C@H](CO)O1)NCCc1ccccc1`, for which the cytotoxicity call was “inactive”.

As for `C[C@H](CO)N1C[C@H](C)[C@H](CN(C)Cc2ccc(-c3ccccc3)cc2)Oc2c(NS(=O)(=O)c3ccccc3)cccc2C1=O`, the cytotoxicity call was “inactive”.

On to `C[C@@H]1CN([C@H](C)CO)C(=O)c2cc(NC(=O)Nc3ccc(F)cc3)ccc2O[C@@H](C)CCCCO[C@H]1CN(C)Cc1ccc2c(c1)OCO2`, for which the cytotoxicity call is “active”.

Regarding `CC(=O)[C@]1(O)Cc2c(O)c3c(c(O)c2[C@@H](O[C@@H]2C[C@@H](N)[C@H](O)[C@@H](C)O2)C1)C(=O)c1c(O)cccc1C3=O`, the cytotoxicity call was “active”.

On to `CCCNC(=O)N1C[C@H](O)COC[C@H]2O[C@@H](CC(=O)NCCCN3CCOCC3)CC[C@@H]21`, for which the cytotoxicity call is “inactive”.

On to `C[C@@H]1CN([C@H](C)CO)C(=O)Cc2cc(NC(=O)c3ccncc3)ccc2O[C@@H]1CN(C)C(=O)Nc1ccc2c(c1)OCO2`, for which the cytotoxicity call is “inactive”.

Consider `Cn1c(=O)c2[nH]c(C3CCCC3)nc2n(C)c1=O`, for which the cytotoxicity call was “inactive”.

Turning to `CN1C(=O)c2cc(NC(=O)c3cnccn3)ccc2OC[C@H]2O[C@H](CC(=O)N[C@H]3CCN(Cc4ccccc4)C3)CC[C@@H]21`, the cytotoxicity call is “inactive”.

With `Cc1noc(C)c1NC(=O)N(C)C[C@H]1Oc2ccc(NC(=O)Nc3ccc(C(F)(F)F)cc3)cc2C(=O)N([C@@H](C)CO)C[C@H]1C`, the cytotoxicity call was “inactive”.

On to `C[C@@H]1CN([C@@H](C)CO)S(=O)(=O)c2ccc(C3=CCCC3)cc2O[C@@H]1CN(C)C(=O)Cc1ccncc1`, for which the cytotoxicity call is “inactive”.

For `C[C@H](CO)N1C[C@H](C)[C@@H](CN(C)C(=O)Nc2ccc3c(c2)OCO3)OCCCC[C@H](C)Oc2ccc(NC(=O)CCC(F)(F)F)cc2C1=O`, the cytotoxicity call was “inactive”.

On to `C[C@H](CO)N1C[C@H](C)[C@@H](CN(C)Cc2ccc(Oc3ccccc3)cc2)Oc2ccc(NS(=O)(=O)c3ccc(F)cc3)cc2CC1=O`, for which the cytotoxicity call is “inactive”.

On to `C[C@@H]1CN([C@@H](C)CO)C(=O)c2cc(NC(=O)C3CCCCC3)ccc2O[C@@H](C)CCCCO[C@@H]1CN(C)Cc1ccncc1`, for which the cytotoxicity call is “inactive”.

As to `COc1ccc(NC(=O)N(C)C[C@H]2Oc3c(NS(=O)(=O)c4cn(C)cn4)cccc3C(=O)N([C@H](C)CO)C[C@@H]2C)cc1`, the cytotoxicity call is “inactive”.

Regarding `Cc1ccc(S(=O)(=O)Nc2ccc3c(c2)C(=O)N([C@@H](C)CO)C[C@H](C)[C@H](CN(C)Cc2ccc(C(F)(F)F)cc2)OCCCC[C@H](C)O3)cc1`, the cytotoxicity call is “inactive”.

Regarding `CN(C)C(=O)c1cc2c(c(-c3cccc(/C=C/c4ccccc4)c3)n1)[C@H](CCO)N([S@@](=O)C(C)(C)C)C2`, the cytotoxicity call is “inactive”.

Regarding `C[C@@H]1CN([C@H](C)CO)C(=O)c2cc(NS(=O)(=O)c3ccc(Cl)cc3)ccc2O[C@@H](C)CCCCO[C@H]1CN(C)S(=O)(=O)c1cccs1`, the cytotoxicity call is “inactive”.

Take `CN1CCN(C(=O)C[C@@H]2CC[C@@H]3[C@H](COc4ccc(NC(=O)C5CCOCC5)cc4C(=O)N3C)O2)CC1`: the cytotoxicity call is “inactive”.

Take `O=C(C1CC1)N1CCN(c2ncccn2)CC1`: the cytotoxicity call is “inactive”.

On to `Cc1ccc(S(=O)(=O)Nc2ccc3c(c2)C(=O)N([C@@H](C)CO)C[C@H](C)[C@@H](CN(C)Cc2ccc(C(F)(F)F)cc2)OCCCC[C@@H](C)O3)cc1`, for which the cytotoxicity call was “active”.

In the case of `CSc1nc(C)nc2ccccc12`, the cytotoxicity call was “inactive”.

As for `CN1CCN(S(=O)(=O)c2ccc(CN)cc2)CC1`, the cytotoxicity call is “inactive”.

Regarding `C[C@@H]1CN([C@H](C)CO)C(=O)Cc2cc(NS(=O)(=O)c3ccc(F)cc3)ccc2O[C@H]1CN(C)S(=O)(=O)c1ccc(F)cc1`, the cytotoxicity call was “inactive”.

For the molecule `C[C@H]1CN([C@@H](C)CO)C(=O)c2cc(NC(=O)Cn3cnnn3)ccc2O[C@H]1CN(C)CC1CCCCC1`, the cytotoxicity call is “inactive”.

In the case of `C[C@H]1CN([C@@H](C)CO)C(=O)c2cc(NC(=O)C3CCCCC3)ccc2O[C@@H]1CN(C)Cc1ccc(C(F)(F)F)cc1`, the cytotoxicity call was “inactive”.

As for `CCCC#Cc1cnc2c(c1)C(=O)N([C@@H](C)CO)C[C@H](C)[C@@H](CN(C)S(=O)(=O)c1cccc(OC)c1)O2`, the cytotoxicity call is “inactive”.

Turning to `Cc1ccc(S(=O)(=O)N(C)C[C@H]2Oc3ccc(NC(=O)NC(C)C)cc3CC(=O)N([C@@H](C)CO)C[C@H]2C)cc1`, the cytotoxicity call was “inactive”.

As to `C[C@H](CO)N1C[C@H](C)[C@@H](CN(C)C(=O)c2cccc(F)c2)Oc2cc(C#CC3CC3)ccc2S1(=O)=O`, the cytotoxicity call is “inactive”.

With `C[C@H](CO)N1C[C@H](C)[C@@H](CN(C)S(=O)(=O)c2cccs2)Oc2ccc(NS(=O)(=O)c3cccs3)cc2CC1=O`, the cytotoxicity call was “active”.

Take `C[C@@H]1CN([C@@H](C)CO)C(=O)c2cc(C#CC3CC3)cnc2O[C@@H]1CN(C)S(=O)(=O)c1cccc(F)c1`: the cytotoxicity call is “inactive”.

Consider `C[C@H](CO)N1C[C@H](C)[C@H](CN(C)Cc2ccc(C(=O)Nc3ccccc3N)cc2)Oc2c(NC(=O)Nc3ccc(F)cc3)cccc2C1=O`, for which the cytotoxicity call is “inactive”.

`O=C(O)[C@H]1NC(=O)[C@@H]1Cc1ccccc1`: the cytotoxicity call is “inactive”.

As for `C[C@@H]1CCCCO[C@H](CN(C)C(=O)CCC(F)(F)F)[C@@H](C)CN([C@H](C)CO)C(=O)c2cc(NC(=O)NC3CCCCC3)ccc2O1`, the cytotoxicity call is “inactive”.

On to `CC(=O)O[C@H]1[C@H](Oc2cc(O)cc(O)c2C(=O)c2cc(O)cc(O)c2)O[C@H](CO)[C@@H](OC(=O)c2ccccc2)[C@@H]1O`, for which the cytotoxicity call was “inactive”.

For the molecule `C[C@H](CO)N1C[C@H](C)[C@@H](CN(C)S(=O)(=O)c2ccc(F)cc2)Oc2c(NS(=O)(=O)c3ccccc3)cccc2C1=O`, the cytotoxicity call is “inactive”.

For the molecule `C[C@H]1CCCCO[C@@H](CN(C)C(=O)C2CCCCC2)[C@@H](C)CN([C@@H](C)CO)C(=O)c2cc(NC(=O)Nc3ccccc3)ccc2O1`, the cytotoxicity call is “inactive”.

With `CC(C)C[C@H](NC(=O)CNC(=O)c1cc(Cl)ccc1Cl)B1OC(=O)C[C@](CC(=O)O)(C(=O)O)O1`, the cytotoxicity call is “active”.

Turning to `C[C@@H]1CN([C@H](C)CO)C(=O)c2cc(NS(=O)(=O)c3ccc(F)cc3)ccc2O[C@@H](C)CCCCO[C@H]1CN(C)C(=O)Nc1ccccc1`, the cytotoxicity call is “active”.

As for `C[C@H]1CCCCO[C@H](CN(C)C(=O)c2ccccc2)[C@@H](C)CN([C@@H](C)CO)C(=O)c2cc(NC(=O)NC3CCCCC3)ccc2O1`, the cytotoxicity call is “inactive”.

In the case of `CC1(C)[C@@H](O[C@H]2O[C@H](C(=O)O)[C@@H](O)[C@H](O)[C@H]2O[C@@H]2O[C@H](C(=O)O)[C@@H](O)[C@H](O)[C@H]2O)CC[C@]2(C)[C@H]3C(=O)C=C4[C@@H]5C[C@@](C)(C(=O)O)CC[C@]5(C)CC[C@@]4(C)[C@]3(C)CC[C@@H]12`, the cytotoxicity call is “inactive”.

With `C[C@@H]1CN([C@H](C)CO)C(=O)c2cccc(NC(=O)CCCCCC(=O)Nc3ccccc3N)c2O[C@H]1CN(C)S(C)(=O)=O`, the cytotoxicity call is “inactive”.

As to `CN(C)CC(=O)N[C@@H]1CC[C@H](CCNS(=O)(=O)c2ccccc2)O[C@H]1CO`, the cytotoxicity call is “inactive”.

For `COc1ccc(NC(=O)Nc2ccc3c(c2)CC(=O)N([C@H](C)CO)C[C@@H](C)[C@@H](CN(C)Cc2ccc(-c4ccccc4)cc2)O3)cc1`, the cytotoxicity call was “active”.

With `C[C@@H]1CCCCO[C@@H](CN(C)S(=O)(=O)c2cccs2)[C@H](C)CN([C@H](C)CO)C(=O)c2cc(NC(=O)c3ccccc3)ccc2O1`, the cytotoxicity call was “active”.

Consider `C[C@@H]1CCCCO[C@@H](CN(C)S(=O)(=O)c2cccs2)[C@@H](C)CN([C@H](C)CO)C(=O)c2cc(NS(=O)(=O)c3cn(C)cn3)ccc2O1`, for which the cytotoxicity call was “inactive”.

Regarding `CCS(=O)(=O)NCC[C@H]1CC[C@H](NC(=O)C2CC2)[C@H](CO)O1`, the cytotoxicity call was “inactive”.
